Percent Effect data for 21 molecules are collected here from ChEMBL document CHEMBL3988442, “University of Dundee, Small-Polar-MMV Screening Library” (2021).

SMILES strings stand for the structures.

For the assay, the target named is AMP-activated protein kinase, AMPK (Homo sapiens) (UniProt P54646+O43741+P54619+Q9UGJ0+Q9Y478+Q13131+Q9UGI9). Briefly: AMP-dependent Kinase enzyme assay. An in vitro enzyme assay that detects ADP turnover that is directly proportional to AMPK activity. This uses naive AMPK that is activated during the assay with MK-8722. It counts as functional. The arrangement: scale not given: direction of the effect not stated beside the values. To be noted: 30 µM.
For the molecule `C=Cn1cc(CN2CCC(c3ncc(Cl)cc3S(C)(=O)=O)CC2)c(C)n1`, the Percent Effect came out at 13.4%. The result for `CC(C)c1nccc(CN(C)Cc2cccc(-n3cccn3)c2)n1` reads -3.37%; that for `CC(=O)NCCNC(=O)c1cc(COc2ccccc2)[nH]n1`, 14.5%; that for `O=C(CCN1CCOCC1)Nc1cccc(CNCc2cccs2)c1`, -8.77%. With `Cc1nnc(NC(=O)NCCN(C(=O)OC(C)(C)C)C2CC2)s1` the figure was -6.8%; with `COc1ccc(-c2cccc3c2OC(CN)C3)cc1F` (stereo unspecified), 0.444%; with `Cc1cc(CNCC2CNc3ccnn3C2)no1` (stereo unspecified), -2.57%. The result for `CCc1cc(N2CCC(NCCc3ccc(C)o3)CC2)nc(C)n1` reads 5.69%; that for `CCC(C#N)NC(=O)c1sccc1OC` (stereo unspecified), 2.49%. As to `Cc1cc(CNS(=O)(=O)CCCC#N)ccc1N(C)C`, the Percent Effect was -7.86%. With `CN(Cc1cnn(C)c1)C(=O)Nc1cccnc1-n1cccn1` the figure was 0.000815%. With `CN1CCN(CCOc2ccc(NC(=O)c3cnc[nH]3)cc2)CC1` the figure was 0.519%; with `CC(C)c1nnc(NC(=O)Cc2csc(-c3nnc[nH]3)n2)s1`, 6.49%. With `C[S+]([O-])c1cccc(NC(=O)N[C@H](CCO)c2ccccc2)c1` (stereo partly specified) the figure was -2.38%; with `NC(=O)NC1CCN(Cc2ccc(Br)c(F)c2)CC1`, 4.07%. Turning to `O=C(NCC(=O)N1CCCCC1)c1sccc1C1CC1`, the Percent Effect is -1.89%.

As for `CCC(C)(CC(=O)OC)NCc1noc(C)n1` (stereo unspecified), the Percent Effect was determined as 1.21%. The result for `O=C1[C@@H]2C[C@H](O)CCN2C(=O)CN1CCSc1ccccn1` reads -5.57%; that for `CCCN(Cc1nnnn1C1CC1)CC1COc2ccccc2O1` (stereo unspecified), 7.59%. Take `COC(=O)c1cccc(S(=O)(=O)NCC(c2ccco2)N2CCCC2)c1` (stereo unspecified): the Percent Effect is -6.45%. With `CCc1nc(CCNS(=O)(=O)c2cccc(C(=O)N(C)CC)c2)cs1` the figure was 1%.
